# The campaign covered roughly 5,500 compounds. About 2,000 (36%) were called active. Another 18% or so got no clear call; they are omitted. This is one part of the list. A number with no mark means an inactive call. Rule as the data show it: active = normalized growth mostly below about 0.91 (no sharp cut-off); inconclusive = no clear call, values can overlap the other calls; inactive = mostly above about 0.92.
# Assay: chemical genetic growth profiling, strain panel (AID 1159580);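 also: tested at 20 µM; growth read once vehicle control cultures reached saturation at 30 °C; 1 = growth at the plate median or of vehicle wells; lower values mean less growth of the strain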
# Settings: growth OD
# [1] = S. cerevisiae deletion strains, locus YDL101C, strain DUN1, hits give low values
# [2] = S. cerevisiae deletion strains, locus YGR078C, strain PAC10, hits give low values
# [3] = S. cerevisiae deletion strains, locus YHR030C, strain SLT2, hits give low values
# [4] = S. cerevisiae deletion strains, locus YJR075W, strain HOC1, hits give low values
# [5] = S. cerevisiae deletion strains, locus YMR263W, strain SAP30, hits give low values
# [6] = S. cerevisiae deletion strains, locus YMR307W, strain GAS1, hits give low values
# [7] = S. cerevisiae deletion strains, locus YNL128W, strain TEP1, hits give low values
# [8] = S. cerevisiae deletion strains, locus YNL322C, strain KRE1, hits give low values
# [9] = S. cerevisiae deletion strains, locus YPL055C, strain LGE1, hits give low values
# [10] = S. cerevisiae deletion strains, locus YPL241C, strain CIN2, hits give low values
structure (smiles),measurement,setting,value
N#CC(NCc1ccccc1)c1ccc(Cl)c(Cl)c1 (stereo unspecified),normalized growth,"S. cerevisiae deletion strains, locus YAL013W, strain DEP1, hits give low values",1
same,normalized growth,"S. cerevisiae deletion strains, locus YBR229C, strain ROT2, hits give low values",0.983
same,normalized growth,[1],0.974
same,normalized growth,"S. cerevisiae deletion strains, locus YDL134C, strain PPH21, hits give low values",0.848 (active)
same,normalized growth,"S. cerevisiae deletion strains, locus YDR150W, strain NUM1, hits give low values",0.923
same,normalized growth,"S. cerevisiae deletion strains, locus YEL061C, strain CIN8, hits give low values",0.985
same,normalized growth,[2],0.984
same,normalized growth,"S. cerevisiae deletion strains, locus YGR229C, strain SMI1, hits give low values",0.989
same,normalized growth,[3],0.887
same,normalized growth,"S. cerevisiae deletion strains, locus YHR087W, strain rtc3, hits give low values",1.01
same,normalized growth,"S. cerevisiae deletion strains, locus YJR043C, strain POL32, hits give low values",1.01
same,normalized growth,[4],0.968
same,normalized growth,"S. cerevisiae deletion strains, locus YLR039C, strain RIC1, hits give low values",0.929
same,normalized growth,"S. cerevisiae deletion strains, locus YLR058C, strain SHM2 (second series), hits give low values",0.995
same,normalized growth,"S. cerevisiae deletion strains, locus YLR085C, strain ARP6, hits give low values",0.977
same,normalized growth,"S. cerevisiae deletion strains, locus YLR262C, strain YPT6, hits give low values",0.957
same,normalized growth,"S. cerevisiae deletion strains, locus YML094W, strain GIM5, hits give low values",0.958
same,normalized growth,"S. cerevisiae deletion strains, locus YMR219W, strain ESC1, hits give low values",0.998
same,normalized growth,[5],0.974
same,normalized growth,[6],0.818
same,normalized growth,[7],0.994
same,normalized growth,"S. cerevisiae deletion strains, locus YNL153C, strain GIM3, hits give low values",0.98
same,normalized growth,"S. cerevisiae deletion strains, locus YNL298W, strain CLA4 (second series), hits give low values",0.96
same,normalized growth,[8],1.01
same,normalized growth,"S. cerevisiae deletion strains, locus YNR030W, strain Alg12, hits give low values",0.968
same,normalized growth,"S. cerevisiae deletion strains, locus YOL006C, strain TOP1, hits give low values",0.982
same,normalized growth,[9],0.988
same,normalized growth,[10],0.938
same,normalized growth,"S. cerevisiae deletion strains, locus YPR135W, strain CTF4, hits give low values",0.938
same,normalized growth,"S. cerevisiae strains, strain wild type, hits give low values",1
Cc1oc(C(C)(C)C)cc1-c1cc(N)n(-c2ccc(I)cc2)n1,normalized growth,"S. cerevisiae deletion strains, locus YAR019C, strain CDC15, hits give low values",1
same,normalized growth,"S. cerevisiae deletion strains, locus YBL105C, strain PKC1, hits give low values",1.01
same,normalized growth,"S. cerevisiae deletion strains, locus YBR135W, strain CKS1, hits give low values",1.02
same,normalized growth,"S. cerevisiae deletion strains, locus YBR136W, strain MEC1, hits give low values",0.992
same,normalized growth,"S. cerevisiae deletion strains, locus YBR160W, strain CDC28, hits give low values",1.01
same,normalized growth,"S. cerevisiae deletion strains, locus YDL017W, strain CDC7, hits give low values",1.01
same,normalized growth,"S. cerevisiae deletion strains, locus YDL028C, strain MPS1, hits give low values",0.976
same,normalized growth,[1],0.987
same,normalized growth,"S. cerevisiae deletion strains, locus YDL108W, strain KIN28, hits give low values",1.02
same,normalized growth,"S. cerevisiae deletion strains, locus YDL132W, strain cdc53, hits give low values",1.01
same,normalized growth,"S. cerevisiae deletion strains, locus YDL214C, strain PRR2, hits give low values",1.15
same,normalized growth,"S. cerevisiae deletion strains, locus YDR052C, strain DBF4, hits give low values",1
same,normalized growth,"S. cerevisiae deletion strains, locus YDR054C, strain cdc34, hits give low values",1.01
same,normalized growth,"S. cerevisiae deletion strains, locus YDR226W, strain ADK1, hits give low values",0.987
same,normalized growth,"S. cerevisiae deletion strains, locus YDR477W, strain SNF1, hits give low values",0.956
same,normalized growth,"S. cerevisiae deletion strains, locus YER123W, strain YCK3, hits give low values",0.946
same,normalized growth,"S. cerevisiae deletion strains, locus YER133W, strain GLC7, hits give low values",0.992
same,normalized growth,"S. cerevisiae deletion strains, locus YFL009W, strain cdc4, hits give low values",0.992
same,normalized growth,"S. cerevisiae deletion strains, locus YFL029C, strain CAK1, hits give low values",0.995
same,normalized growth,"S. cerevisiae deletion strains, locus YFR003C, strain YPI1, hits give low values",1
same,normalized growth,"S. cerevisiae deletion strains, locus YFR019W, strain FAB1, hits give low values",0.967
same,normalized growth,"S. cerevisiae deletion strains, locus YFR028C, strain CDC14, hits give low values",1
same,normalized growth,"S. cerevisiae deletion strains, locus YGR040W, strain KSS1, hits give low values",0.985
same,normalized growth,"S. cerevisiae deletion strains, locus YGR052W, strain FMP48, hits give low values",0.985
same,normalized growth,"S. cerevisiae deletion strains, locus YGR092W, strain DBF2, hits give low values",0.882
same,normalized growth,[3],0.717 (active)
same,normalized growth,"S. cerevisiae deletion strains, locus YHR079C, strain IRE1, hits give low values",0.894
same,normalized growth,"S. cerevisiae deletion strains, locus YHR082C, strain KSP1, hits give low values",0.957
same,normalized growth,"S. cerevisiae deletion strains, locus YHR205W, strain SCH9, hits give low values",0.885
same,normalized growth,"S. cerevisiae deletion strains, locus YIL147C, strain SLN1, hits give low values",0.997
same,normalized growth,"S. cerevisiae deletion strains, locus YJL095W, strain BCK1, hits give low values",0.851
same,normalized growth,"S. cerevisiae deletion strains, locus YJL128C, strain PBS2, hits give low values",0.961
same,normalized growth,"S. cerevisiae deletion strains, locus YJL157C, strain FAR1, hits give low values",0.979
same,normalized growth,"S. cerevisiae deletion strains, locus YJR016C, strain ILV3, hits give low values",1.01
same,normalized growth,"S. cerevisiae deletion strains, locus YJR066W, strain TOR1 (second series), hits give low values",0.936
same,normalized growth,"S. cerevisiae deletion strains, locus YJR066W, strain TOR1, hits give low values",0.903
same,normalized growth,"S. cerevisiae deletion strains, locus YKL048C, strain ELM1, hits give low values",0.98
same,normalized growth,"S. cerevisiae deletion strains, locus YKL101W, strain HSL1, hits give low values",0.948
same,normalized growth,"S. cerevisiae deletion strains, locus YKL193C, strain SDS22, hits give low values",1.02
same,normalized growth,"S. cerevisiae deletion strains, locus YKL203C, strain TOR2, hits give low values",1.05
same,normalized growth,"S. cerevisiae deletion strains, locus YLR113W, strain HOG1, hits give low values",0.815 (active)
same,normalized growth,"S. cerevisiae deletion strains, locus YLR133W, strain CKI1, hits give low values",0.943
same,normalized growth,"S. cerevisiae deletion strains, locus YLR403W, strain SFP1, hits give low values",0.965
same,normalized growth,"S. cerevisiae deletion strains, locus YML070W, strain DAK1, hits give low values",0.971
same,normalized growth,"S. cerevisiae deletion strains, locus YMR001C, strain CDC5, hits give low values",1
same,normalized growth,"S. cerevisiae deletion strains, locus YMR205C, strain PFK2 (second series), hits give low values",0.94
same,normalized growth,"S. cerevisiae deletion strains, locus YMR277W, strain FCP1, hits give low values",1.13 [resistant] (active)
same,normalized growth,"S. cerevisiae deletion strains, locus YNL006W, strain LST8, hits give low values",1.01
same,normalized growth,"S. cerevisiae deletion strains, locus YNL020C, strain ARK1, hits give low values",0.968
same,normalized growth,"S. cerevisiae deletion strains, locus YNL161W, strain CBK1, hits give low values",1.02
same,normalized growth,"S. cerevisiae deletion strains, locus YNL183C, strain NPR1, hits give low values",0.988
same,normalized growth,"S. cerevisiae deletion strains, locus YNL207W, strain RIO2, hits give low values",1.02
same,normalized growth,"S. cerevisiae deletion strains, locus YNL222W, strain SSU72, hits give low values",1.03
same,normalized growth,"S. cerevisiae deletion strains, locus YNL307C, strain MCK1 (second series), hits give low values",0.935
same,normalized growth,"S. cerevisiae deletion strains, locus YOL078W, strain AVO1, hits give low values",1.03
same,normalized growth,"S. cerevisiae deletion strains, locus YOL136C, strain PFK27, hits give low values",0.959
same,normalized growth,"S. cerevisiae deletion strains, locus YOR061W, strain CKA2, hits give low values",0.944
same,normalized growth,"S. cerevisiae deletion strains, locus YOR119C, strain RIO1, hits give low values",0.972
same,normalized growth,"S. cerevisiae deletion strains, locus YOR231W, strain MKK1, hits give low values",0.927
same,normalized growth,"S. cerevisiae deletion strains, locus YOR329C, strain SCD5, hits give low values",1.01
same,normalized growth,"S. cerevisiae deletion strains, locus YPL031C, strain PHO85, hits give low values",0.983
same,normalized growth,"S. cerevisiae deletion strains, locus YPL153C, strain RAD53, hits give low values",0.987
same,normalized growth,"S. cerevisiae deletion strains, locus YPL204W, strain HRR25, hits give low values",0.964
same,normalized growth,"S. cerevisiae deletion strains, locus YPL209C, strain IPL1, hits give low values",1.01
same,normalized growth,"S. cerevisiae deletion strains, locus YPL256C, strain CLN2, hits give low values",0.892
same,normalized growth,"S. cerevisiae deletion strains, locus YPR025C, strain CCL1, hits give low values",1.01
same,normalized growth,"S. cerevisiae deletion strains, locus YPR106W, strain ISR1, hits give low values",0.992
same,normalized growth,"S. cerevisiae deletion strains, locus YPR111W, strain DBF20, hits give low values",0.989
same,normalized growth,"S. cerevisiae deletion strains, strain NNK1, hits give low values",1
same,normalized growth,"S. cerevisiae deletion strains, strain TSCII, hits give low values",1.01
C[C@@H](N)Cc1cnc[nH]1,normalized growth,"S. cerevisiae deletion strains, locus YAL040C, strain CLN3, hits give low values",0.96
same,normalized growth,"S. cerevisiae deletion strains, locus YCL061C, strain MRC1 (second series), hits give low values",1.01
same,normalized growth,"S. cerevisiae deletion strains, locus YDR363W, strain ESC2, hits give low values",1.02
same,normalized growth,"S. cerevisiae deletion strains, locus YER002W, strain NOP16, hits give low values",1.01
same,normalized growth,[2],1.02
same,normalized growth,[4],1.02
same,normalized growth,[5],1.01
same,normalized growth,[6],1.02
same,normalized growth,[7],1.01
same,normalized growth,"S. cerevisiae deletion strains, locus YNL175C, strain NOP13, hits give low values",1.01
same,normalized growth,"S. cerevisiae deletion strains, locus YNL197C, strain WHI3, hits give low values",1.02
same,normalized growth,"S. cerevisiae deletion strains, locus YNL224C, strain SQS1, hits give low values",1.02
same,normalized growth,[8],1.02
same,normalized growth,"S. cerevisiae deletion strains, locus YOR083W, strain WHI5 (second series), hits give low values",1.04
same,normalized growth,[9],1.03
same,normalized growth,[10],1.01
